Measured values as given in ChEMBL document CHEMBL1961873, “Compounds: GSK PKIS; Assays: Nanosyn kinase panel” (2012).

Columns and labels:
[1] = molecular target: T1, Serine/threonine-protein kinase TBK1 (Homo sapiens) (UniProt Q9UHD2); settings: at 1 µM;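 also: values are mean inhibition of TBK1, screened as part of the GSK published kinase inhibitor set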
T1 sequence (whole entry): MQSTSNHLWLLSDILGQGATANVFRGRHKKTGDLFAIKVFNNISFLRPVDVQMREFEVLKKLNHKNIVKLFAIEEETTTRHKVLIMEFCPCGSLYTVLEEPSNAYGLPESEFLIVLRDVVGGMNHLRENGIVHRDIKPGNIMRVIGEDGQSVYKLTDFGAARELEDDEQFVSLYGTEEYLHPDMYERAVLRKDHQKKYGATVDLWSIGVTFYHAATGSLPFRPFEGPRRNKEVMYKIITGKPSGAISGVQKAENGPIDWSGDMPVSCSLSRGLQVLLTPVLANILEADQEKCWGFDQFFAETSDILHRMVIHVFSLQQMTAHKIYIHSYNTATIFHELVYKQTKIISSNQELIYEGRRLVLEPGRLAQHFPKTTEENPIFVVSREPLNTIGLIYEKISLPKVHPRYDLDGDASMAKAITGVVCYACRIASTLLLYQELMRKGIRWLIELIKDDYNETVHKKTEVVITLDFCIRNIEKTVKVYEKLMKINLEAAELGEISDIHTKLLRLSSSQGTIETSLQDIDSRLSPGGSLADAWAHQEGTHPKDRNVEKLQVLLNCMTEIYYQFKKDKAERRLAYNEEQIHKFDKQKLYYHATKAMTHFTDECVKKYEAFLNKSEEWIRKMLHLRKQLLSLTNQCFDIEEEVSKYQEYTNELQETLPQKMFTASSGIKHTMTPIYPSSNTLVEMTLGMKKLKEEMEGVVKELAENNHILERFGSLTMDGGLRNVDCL

[2] = molecular target: T2, Testis-specific serine/threonine-protein kinase 1 (Homo sapiens) (UniProt Q9BXA7); settings: at 0.1 µM
T2 sequence (whole entry): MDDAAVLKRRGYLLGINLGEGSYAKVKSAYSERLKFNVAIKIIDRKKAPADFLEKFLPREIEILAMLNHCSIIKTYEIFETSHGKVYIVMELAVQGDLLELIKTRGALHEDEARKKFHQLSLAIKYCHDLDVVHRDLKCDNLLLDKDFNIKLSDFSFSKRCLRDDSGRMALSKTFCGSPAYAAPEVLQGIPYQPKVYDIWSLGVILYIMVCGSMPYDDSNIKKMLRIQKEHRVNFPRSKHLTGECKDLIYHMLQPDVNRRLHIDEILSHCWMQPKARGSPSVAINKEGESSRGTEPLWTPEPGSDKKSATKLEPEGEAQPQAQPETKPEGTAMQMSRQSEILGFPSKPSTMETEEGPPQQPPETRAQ

[3] = molecular target: T2, Testis-specific serine/threonine-protein kinase 1 (Homo sapiens); settings: at 1 µM
[4] = molecular target: T3, Testis-specific serine/threonine-protein kinase 2 (Homo sapiens) (UniProt Q96PF2); settings: at 0.1 µM
T3 sequence (whole entry): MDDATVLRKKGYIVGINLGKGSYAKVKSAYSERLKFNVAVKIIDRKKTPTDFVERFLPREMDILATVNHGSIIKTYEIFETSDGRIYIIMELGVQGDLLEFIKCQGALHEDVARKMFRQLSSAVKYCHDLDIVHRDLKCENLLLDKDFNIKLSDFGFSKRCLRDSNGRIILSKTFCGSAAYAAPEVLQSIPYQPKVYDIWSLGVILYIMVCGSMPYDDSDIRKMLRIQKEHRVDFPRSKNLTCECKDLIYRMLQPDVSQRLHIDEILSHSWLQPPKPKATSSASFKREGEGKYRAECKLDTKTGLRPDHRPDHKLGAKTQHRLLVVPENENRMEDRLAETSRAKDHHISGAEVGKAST

[5] = molecular target: T3, Testis-specific serine/threonine-protein kinase 2 (Homo sapiens); settings: at 1 µM
[6] = molecular target: Casein kinase I isoform alpha (Homo sapiens) (UniProt P48729); settings: at 0.1 µM
Chain of Casein kinase I isoform alpha (Homo sapiens) (P48729 2-337 limits assumed): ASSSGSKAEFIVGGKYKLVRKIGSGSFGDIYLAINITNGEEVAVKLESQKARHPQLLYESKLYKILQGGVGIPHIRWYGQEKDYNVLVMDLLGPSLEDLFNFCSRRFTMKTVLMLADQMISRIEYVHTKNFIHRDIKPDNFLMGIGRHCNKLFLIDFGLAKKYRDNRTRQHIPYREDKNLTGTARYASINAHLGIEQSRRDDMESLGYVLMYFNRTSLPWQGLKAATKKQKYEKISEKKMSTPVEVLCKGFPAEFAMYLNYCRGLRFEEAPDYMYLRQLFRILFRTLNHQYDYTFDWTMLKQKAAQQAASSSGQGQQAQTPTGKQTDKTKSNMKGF

[7] = molecular target: Casein kinase I isoform alpha (Homo sapiens) (UniProt P48729); settings: at 1 µM
[8] = molecular target: Casein kinase I isoform gamma-1 (Homo sapiens) (UniProt Q9HCP0); settings: at 0.1 µM
Chain of Casein kinase I isoform gamma-1 (Homo sapiens) (Q9HCP0 whole entry, looked up, canonical isoform): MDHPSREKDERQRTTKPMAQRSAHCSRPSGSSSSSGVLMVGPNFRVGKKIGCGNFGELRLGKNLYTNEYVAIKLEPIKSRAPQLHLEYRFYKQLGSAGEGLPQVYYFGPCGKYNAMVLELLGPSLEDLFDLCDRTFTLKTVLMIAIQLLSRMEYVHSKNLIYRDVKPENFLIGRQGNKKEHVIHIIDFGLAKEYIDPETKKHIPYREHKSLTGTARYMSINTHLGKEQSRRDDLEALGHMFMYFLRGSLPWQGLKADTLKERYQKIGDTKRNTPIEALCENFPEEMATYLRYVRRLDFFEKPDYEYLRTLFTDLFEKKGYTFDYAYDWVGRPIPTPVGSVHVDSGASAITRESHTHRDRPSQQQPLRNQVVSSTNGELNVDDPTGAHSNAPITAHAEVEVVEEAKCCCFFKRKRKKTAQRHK

[9] = molecular target: Casein kinase I isoform gamma-1 (Homo sapiens) (UniProt Q9HCP0); settings: at 1 µM
[10] = molecular target: Casein kinase I isoform gamma-2 (Homo sapiens) (UniProt P78368); settings: at 0.1 µM
Chain of Casein kinase I isoform gamma-2 (Homo sapiens) (P78368 whole entry, looked up, canonical isoform): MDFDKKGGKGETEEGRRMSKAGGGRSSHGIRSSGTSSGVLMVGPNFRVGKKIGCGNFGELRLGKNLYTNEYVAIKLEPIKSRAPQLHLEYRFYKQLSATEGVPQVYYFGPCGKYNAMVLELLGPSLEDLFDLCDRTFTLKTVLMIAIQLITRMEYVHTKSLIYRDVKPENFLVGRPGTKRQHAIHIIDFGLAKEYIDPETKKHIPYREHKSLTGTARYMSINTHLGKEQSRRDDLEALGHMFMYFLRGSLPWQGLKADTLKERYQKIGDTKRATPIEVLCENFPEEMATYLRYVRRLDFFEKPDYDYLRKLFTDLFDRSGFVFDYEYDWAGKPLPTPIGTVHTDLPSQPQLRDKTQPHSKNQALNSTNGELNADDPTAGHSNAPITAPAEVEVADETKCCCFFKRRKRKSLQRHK

[11] = molecular target: Casein kinase I isoform gamma-2 (Homo sapiens) (UniProt P78368); settings: at 1 µM
[12] = molecular target: Casein kinase I isoform gamma-3 (Homo sapiens) (UniProt Q9Y6M4); settings: at 0.1 µM
Chain of Casein kinase I isoform gamma-3 (Homo sapiens) (Q9Y6M4 whole entry, looked up, canonical isoform): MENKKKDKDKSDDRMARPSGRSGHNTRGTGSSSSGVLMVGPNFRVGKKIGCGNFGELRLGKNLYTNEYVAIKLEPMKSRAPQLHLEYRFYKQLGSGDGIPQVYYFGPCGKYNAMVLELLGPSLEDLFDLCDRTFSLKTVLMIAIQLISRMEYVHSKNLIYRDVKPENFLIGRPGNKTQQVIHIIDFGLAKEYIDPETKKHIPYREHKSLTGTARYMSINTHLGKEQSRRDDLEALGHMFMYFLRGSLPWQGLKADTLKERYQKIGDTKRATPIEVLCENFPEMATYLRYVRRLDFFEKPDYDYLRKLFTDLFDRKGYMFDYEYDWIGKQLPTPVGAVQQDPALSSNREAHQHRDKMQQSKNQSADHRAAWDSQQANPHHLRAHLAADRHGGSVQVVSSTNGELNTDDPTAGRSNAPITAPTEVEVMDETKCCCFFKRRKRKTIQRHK

[13] = molecular target: Casein kinase I isoform gamma-3 (Homo sapiens) (UniProt Q9Y6M4); settings: at 1 µM
[14] = molecular target: Cyclin-dependent kinase 1 (Homo sapiens) (UniProt P06493); settings: at 0.1 µM
Chain of Cyclin-dependent kinase 1 (Homo sapiens) (P06493 whole entry, looked up): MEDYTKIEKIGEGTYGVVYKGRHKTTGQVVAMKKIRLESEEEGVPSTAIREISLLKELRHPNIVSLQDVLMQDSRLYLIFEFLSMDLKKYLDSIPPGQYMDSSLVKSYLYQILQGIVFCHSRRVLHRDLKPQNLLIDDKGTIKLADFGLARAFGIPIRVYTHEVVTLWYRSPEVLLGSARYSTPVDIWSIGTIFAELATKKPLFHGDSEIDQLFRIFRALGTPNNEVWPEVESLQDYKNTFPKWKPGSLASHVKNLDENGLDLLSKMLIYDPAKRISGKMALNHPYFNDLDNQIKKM

[15] = molecular target: Cyclin-dependent kinase 1 (Homo sapiens) (UniProt P06493); settings: at 1 µM
[16] = molecular target: Cyclin-dependent kinase 2 (Homo sapiens) (UniProt P24941); settings: at 0.1 µM
[17] = molecular target: Cyclin-dependent kinase 2 (Homo sapiens) (UniProt P24941); settings: at 1 µM
[18] = molecular target: Cyclin-dependent kinase 2 (Homo sapiens) (UniProt P24941); settings: at 0.1 µM; remark: listed apart in the source
[19] = molecular target: Cyclin-dependent kinase 2 (Homo sapiens) (UniProt P24941); settings: at 1 µM; remark: listed apart in the source
[20] = molecular target: CDK3/Cyclin E (Homo sapiens) (UniProt P24864+Q00526); settings: at 0.1 µM;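 also: reported percentages are mean inhibition values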
Chain of CDK3/Cyclin E (Homo sapiens) (P24864 whole entry, looked up): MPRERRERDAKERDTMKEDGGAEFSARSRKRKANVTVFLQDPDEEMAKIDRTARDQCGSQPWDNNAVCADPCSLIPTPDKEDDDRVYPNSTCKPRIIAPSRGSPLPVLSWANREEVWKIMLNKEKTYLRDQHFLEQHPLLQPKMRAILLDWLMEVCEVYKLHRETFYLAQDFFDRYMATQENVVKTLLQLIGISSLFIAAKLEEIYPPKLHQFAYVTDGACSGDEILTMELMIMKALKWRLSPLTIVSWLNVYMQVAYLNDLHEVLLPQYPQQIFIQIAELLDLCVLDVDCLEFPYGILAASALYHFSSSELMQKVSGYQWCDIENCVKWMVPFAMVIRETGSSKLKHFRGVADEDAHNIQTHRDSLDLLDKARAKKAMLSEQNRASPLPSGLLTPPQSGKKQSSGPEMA
Chain of CDK3/Cyclin E (Homo sapiens) (Q00526 whole entry, looked up): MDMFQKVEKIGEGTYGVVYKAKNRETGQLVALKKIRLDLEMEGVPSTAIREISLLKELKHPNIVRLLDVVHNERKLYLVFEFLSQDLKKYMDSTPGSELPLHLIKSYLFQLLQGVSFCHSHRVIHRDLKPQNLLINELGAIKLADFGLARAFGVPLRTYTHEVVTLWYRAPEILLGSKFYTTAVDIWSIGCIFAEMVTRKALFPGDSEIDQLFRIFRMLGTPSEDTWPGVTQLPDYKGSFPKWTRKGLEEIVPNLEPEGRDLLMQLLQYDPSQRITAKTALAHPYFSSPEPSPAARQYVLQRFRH

Structure (SMILES) | inhibition [1] [%] | inhibition [2] [%] | inhibition [3] [%] | inhibition [4] [%] | inhibition [5] [%] | inhibition [6] [%] | inhibition [7] [%] | inhibition [8] [%] | inhibition [9] [%] | inhibition [10] [%] | inhibition [11] [%] | inhibition [12] [%] | inhibition [13] [%] | inhibition [14] [%] | inhibition [15] [%] | inhibition [16] [%] | inhibition [17] [%] | inhibition [18] [%] | inhibition [19] [%] | inhibition [20] [%]
CC(=O)Nc1cccc(C#Cc2cncnc2Nc2ccc(OCc3cccc(F)c3)c(Cl)c2)n1 | -0.27 | 2.3 | 4.75 | 0.15 | 5.54 | 0.01 | -1.03 | -1.49 | -2.35 | -0.28 | -2.14 | -0.5 | -0.34 | -0.13 | -0.16 | -1.04 | -0.26 | -1.65 | -0.18 | 1.2
Nc1ncnc2occ(-c3ccc(NC(=O)Nc4cc(C(F)(F)F)cc(C(F)(F)F)c4)cc3)c12 | 3.1 | -0.4 | -1.46 | 1.06 | -2.08 | -0.62 | 1.87 | 1.49 | 2.74 | 0.5 | 1.8 | 1.91 | 1.31 | -0.06 | 4.1 | 0.86 | 2.88 | 1.68 | 3.96 | -1.28
CC1=C(C(=O)Nc2ccc3[nH]ncc3c2)C(c2ccc3ccccc3c2)CC(=O)N1 (stereo not given) | 4.09 | 1.35 | 1.04 | 1.35 | 0.44 | 1.57 | 3.29 | 1.69 | 3.15 | 1.16 | 1.9 | 0.93 | 3.24 | 0.76 | 2.25 | 2.98 | 9.64 | 3.36 | 14.2 | 0.42
COC(=O)Nc1nc2cc(Oc3ccc(NC(=O)Nc4cccc(C(=O)O)c4)cc3)ccc2[nH]1 | 2.42 | 0.41 | 0.96 | 0.4 | 0.93 | 2.25 | 0.72 | -2.42 | -2.13 | -2.21 | -2.28 | -2.29 | -0.39 | -2.2 | 0.34 | -1.03 | 4.44 | 1.71 | 1.67 | 1.76
CCn1c(-c2nonc2N)nc2cncc(C(=O)N3CCNCC3)c21 | 5.51 | 4.82 | 5.83 | 2.4 | 3.03 | 6.74 | 9.8 | 5.02 | 6.64 | 4.43 | 4.57 | 3.46 | 3.18 | 2.63 | 1.24 | 3.94 | 2.62 | 3.71 | 3.23 | -1.18
CS(=O)(=O)CCNCc1ccc(-c2ccc3ncnc(Nc4ccc(OCc5ccccc5)c(Cl)c4)c3c2)o1 | 2.91 | 2.07 | 1.74 | -0.14 | 0.89 | -0.43 | 0.15 | 1.35 | 0.05 | -0.08 | 0.01 | 0.7 | -0.59 | 2.72 | 3.96 | 2.6 | 3.73 | 3.64 | 4.5 | 0.1
CCc1cccc(NC(=O)Nc2ccc(Oc3ccc4nc(NC(=O)OC)[nH]c4c3)cc2)c1 | 0.79 | 1.3 | 1.11 | 0.77 | 1.72 | 2.12 | 0.76 | 1.05 | 0.85 | 1.08 | 0.48 | 0.13 | 2.93 | -1.03 | 0.5 | 0.71 | 1.95 | 3.03 | -0.35 | 1.01
CS(=O)(=O)CCNCc1nc(-c2ccc3ncnc(Nc4ccc(F)c(Cl)c4)c3c2)cs1 | 2.28 | 1.9 | 0.45 | 0.45 | 1.08 | 0.89 | 1.04 | 1.14 | 1.55 | 1.92 | 0.64 | 2.39 | 3.39 | -1.31 | -0.06 | 0.75 | 9.99 | 0.06 | 1.32 | 0.76
Cc1cccc(-c2n[nH]cc2-c2ccc3ncccc3n2)n1 | -2.11 | 0.8 | 0.75 | -0.09 | 1.08 | 1.85 | 1.42 | 0.4 | 1.1 | 0.55 | 0.49 | 0.08 | 1.59 | 0.3 | 2.06 | 0.57 | -1.61 | 0.23 | 0.63 | 0.85
[O-][S+]1CCN(Cc2ccc(-c3ccc4ncnc(Nc5ccc(OCc6ccccc6)c(F)c5)c4c3)o2)CC1 | 2.87 | 1.77 | 0.49 | 0.63 | -1.37 | 2.43 | 4.39 | 2.09 | 3.44 | 1.93 | 3.2 | 1.87 | 3.97 | 0.66 | 0.48 | 1.07 | -1.12 | 1.88 | 2.86 | 5.36
Cc1ccc(NC(=O)c2ccnc(N3CCCC3)c2)cc1-c1ccc(C(=O)NCC2CC2)cc1 | 8.32 | 3.77 | 3.59 | 1.08 | 1.39 | 5.28 | 2.01 | 0.99 | 3.3 | -0.87 | 2.39 | 0.96 | 2.49 | -0.58 | 2.14 | -0.92 | 2.88 | 6.57 | 6.44 | 9.73
NS(=O)(=O)c1cccc(-c2ccc3c(NC(=O)C4CC4)n[nH]c3c2)c1 | 0.44 | -0.2 | -0.47 | -0.61 | -0.16 | 4.11 | 4.53 | -0.89 | 0.05 | -0.75 | -1.38 | -0.89 | 2.47 | 0.37 | 1.15 | 0.27 | -6.96 | 0.15 | 3.36 | 0.71
COc1ccc(-c2ccncc2)cc1C(N)=O | 2.44 | 5.12 | 3.57 | 3.23 | 1.75 | 4.33 | 10.2 | 3.94 | 4.04 | 3.53 | 3.82 | 3.17 | 1.39 | 2.26 | 0.88 | 3.39 | 2.68 | 3.05 | 4.66 | -2.82
